Experimental findings from PubChem BioAssay AID504423 (Broad Institute, 2011) are described below.

Where “and” joins values, the source holds several entries; their conditions need not be identical. Equal entries are not always repeated. Out of some 340,000 compounds screened, about 260 (0.076%) were called active. What follows is part of a selection rich in actives, with near analogues and random picks from the rest. Values without a mark were called inactive.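 How the source made its calls: active means highest replicate inhibition at or above 60% at 9 µM, even if other replicates fall short; inactive means all replicates below 60% inhibition.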

This assay concerns Kaposi's sarcoma herpesvirus LANA C-terminal domain (residues 932-1162) DNA binding. In words: blockers of LANA C-terminal domain DNA interaction – biochemical, fluorescence polarization, FAM-LBS DNA, MBP-C-LANA, single point, primary screen (AID 504423).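 Further: 0% = neutral control wells and 100% = 4 µM acridine orange control.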 As to conditions: at 9 µM, stronger effect = higher value. A general note: In fluorescence polarisation assays a small probe gives low polarisation when free and higher when bound to something large.
As to `O=C(Cc1ccc(S(=O)(=O)N2CCOCC2)s1)Nc1ccc(Br)c(C(F)(F)F)c1`, the inhibition (as a rule, the relative decrease from the control value, in per cent) was -0.373%.
Regarding `CC1CCN(C(=O)c2ccccc2NC(=O)Cc2ccccc2)CC1`, the inhibition was 2.17%.
On to `CCC(=O)OCc1c(C(F)(F)F)nn(C)c1Oc1cccc(C(F)(F)F)c1`, for which the inhibition is 0.811%.
In the case of `COc1ccc(/C(=N\O)c2nccc3cc(OC)c(OC)cc23)cc1OC`, the inhibition is 0.0523%.
For the compound `CCC(CC)C(=O)Nc1cc(C(=O)OC)cc(C(=O)OC)c1`, the inhibition is -1.15%.
As for `CCCn1nc(NC(=O)C(C)C)c2cc3cc(OC)ccc3nc21`, the inhibition is -1.15%.
To `Cc1cccc(-c2nc3c(c(SCC(=O)N4CCOCC4)n2)CCCC3)c1` belongs -0.478%; to `O=C(NC(=S)N1CCCCC1c1cccnc1)c1ccccc1` (configuration not stated), 1.24%; to `O=C1CCCc2c1[nH]c1ccc(Br)cc21`, -0.926%.
Turning to `COc1ccc(-c2c(C)nn3c(N4CCC(C(=O)N5CCCCC5)CC4)cc(C)nc23)cc1OC`, the inhibition is -1.26%.
As for `COCCCN(C(=O)Cn1ncc2c(=O)oc3ccc(C)cc3c21)C(C)c1ccncc1` (configuration not stated), the figure is 1.23%; as for `C=CCNc1nc(Nc2ccc(Cl)cc2)nc(OC)n1`, -0.456%.
Turning to `COC(=O)c1c(C)oc(C)c1S(=O)(=O)Nc1ccc(C(C)C)cc1`, the inhibition is -0.597%.
As for `O=C1Nc2cc(C(=O)N3CCC(N4CCCCC4)CC3)ccc2S/C1=C\c1ccccc1`, the figure is -4.28%; as for `COc1ccc(CNCCCO)cc1OC`, 0.662%; as for `CN1C(c2ccc(F)cc2)=CS/C1=C(/C#N)c1nnc2n1-c1ccccc1SC2`, 1.32%.
For the compound `COc1cc(/C=C/C(=O)O)cc(S(=O)(=O)Nc2ccccc2SC)c1OC`, the inhibition was 2.56%.
To `O=S(=O)(c1ccc(-c2ccccc2)cc1)N1CCCC1` belongs 1.28%; to `CCN(CC(=O)NC(C)C)C(=O)CCNC(=O)c1ccc(Cl)cc1`, -0.0284%.
Take `CN(CCOc1ccc(CC2SC(=O)NC2=O)cc1)c1ccccn1` (configuration not stated): the inhibition was 14.3% and -2.59%.
As for `O=C(c1ccc(=O)oc1)N1CCC(C(O)(c2ccccc2)c2ccccc2)CC1`, the figure is 1.16%; as for `CC(=O)Nc1ccc(SCC(=O)Nc2ccccc2Oc2ccccc2)cc1`, 1.36%.
To `CC1(c2nnc(-c3ccncc3)o2)CC(c2cccnc2)=NO1` (configuration not stated) belongs -1.07%.
With `CCC(C)C1(C2CCCC2)NC(=O)NC1=O` (configuration not stated), the inhibition is 3.17%.
Regarding `COCCCNC(=O)C1CC(=O)N(c2ccc(C)cc2)C1` (configuration not stated), the inhibition was 0.062%.
`CC(Oc1cccc(Cl)c1)C(=O)NC1CC(C)(C)NC(C)(C)C1` (configuration not stated): the inhibition was -1.58%.
Consider `COC1=C/C(=C/c2c(N)n3nc(CC(=O)N4CCOCC4)sc3nc2=O)C=CC1=O`, for which the inhibition is 32.7%.
Regarding `COC(=O)Cn1c(=NC(=O)CSCC(=O)Nc2cc(C)on2)sc2ccccc21`, the inhibition was 1.43%.
For `Cc1nn(C)cc1N1C(=O)c2cccc3c(N)ccc(c23)C1=O`, the inhibition is 73% (active).
For `Cc1cc(Br)ccc1NC(=O)CN(C)C(=O)CN1C(=O)NC2(CCCC2)C1=O`, the inhibition is 0.321%.
As for `COC(=O)c1cc(NC2c3ccccc3C(=O)N2c2ccc(Cl)cn2)cc(C(=O)OC)c1` (configuration not stated), the inhibition was -1.05%.
As to `S=c1[nH]ccn1-c1ccc(Cl)cc1`, the inhibition is -5.31%.
For the compound `COC(=O)[C@@H](NC(=O)NCc1cccc(OC)c1)C(C)C`, the inhibition was 1.36%.
As for `Cc1cc(C#N)c(SCC(N)=O)nc1-c1ccc(F)cc1`, the figure is -0.398%.
In the case of `CCCn1c(N)c(C(=O)CSc2nnc(-c3cccnc3)n2-c2ccc(C)cc2C)c(=O)[nH]c1=O`, the inhibition is 0.224%.
`Cn1cc(S(=O)(=O)N2CCC(Cc3ccccc3)CC2)c(=O)n(C)c1=O`: the inhibition was 1.59%.
In the case of `COCc1ccc(CN2CCC(Oc3ccc(C(=O)NCc4ccccn4)cc3)CC2)o1`, the inhibition was -1.54%.
